Source: PubChem
GAA spleen mod: inhibitors or activators of human alpha-glucosidase in spleen homogenate | P10253 | human spleen homogenate, 4-MU-alpha-glucoside fluorescence | Potency, µM (top dose mostly 79.9 µM), actives largely listed as inhibitors | 240,000 tested, 0.006% active
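Human spleen homogenate (1 ug) incubated with compounds and 1 mM 4-methylumbelliferyl-alpha-D-glucopyranoside in pH 5.0 citrate/phosphate buffer, 37 C, 40 min. Stopped at pH 10; 4-MU fluorescence (Ex 365/Em 440 nm); AC50 by Hill fit.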
GAA glycogen mod: GAA glycogen-cleavage inhibition or activation | 300,000 tested, 0.38% active | P10253 | recombinant GAA, glycogen substrate, Amplex Red glucose oxidase fluorescence | Potency, µM (titrated, usually from 76.4 µM), most hits filed as inhibitors;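 also: the screen sought inhibitors and activators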
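Natural-substrate format: glycogen cleavage by 4 nM human enzyme, glucose read by Amplex Red coupling (Ex 573, Em 610 nm). Normalized to enzyme and no-enzyme controls.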
GLA inh pH 4.5: inhibitors of human alpha-galactosidase A at pH 4.5 | P06280 | purified enzyme, 4-MU-alpha-Gal fluorescence, pH 4.5 | activity change, negative = inhibition, % at 105 µM | 230,000 tested, under 10 active | AID 1467
GAA inhib: inhibitors of human lysosomal alpha-glucosidase | P10253 | purified human GAA, 4-MU-alpha-glucoside fluorescence | Potency, µM (series often up to 76.9 µM), usual class: inhibitors | 200,000 tested, 0.005% active
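Endpoint fluorogenic read: 20 min room-temperature reaction of 4 nM human alpha-glucosidase with 400 uM 4-methylumbelliferyl-alpha-D-pyranoside, pH 5.0, quenched with 1M NaOH/1M glycine pH 10. AC50 from Hill modeling.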
N370S GC mod: inhibitors or activators of N370S glucocerebrosidase for Gaucher disease; P04062; N370S GC spleen homogenate, 4MU-glucoside fluorescence; Potency, µM (doses to about 59.4 µM), actives largely listed as inhibitors; 330,000 tested, 0.092% active
GLA spleen mod: inhibitors or activators of human alpha-galactosidase in spleen homogenate. AID 2107. 240,000 tested, 0.008% active. Potency, µM (highest dose often 80 µM), hits mostly inhibitors. P06280. human spleen homogenate, 4MU-alpha-Gal fluorescence, 40 min
Target sequence (P06280 32-429 limits assumed): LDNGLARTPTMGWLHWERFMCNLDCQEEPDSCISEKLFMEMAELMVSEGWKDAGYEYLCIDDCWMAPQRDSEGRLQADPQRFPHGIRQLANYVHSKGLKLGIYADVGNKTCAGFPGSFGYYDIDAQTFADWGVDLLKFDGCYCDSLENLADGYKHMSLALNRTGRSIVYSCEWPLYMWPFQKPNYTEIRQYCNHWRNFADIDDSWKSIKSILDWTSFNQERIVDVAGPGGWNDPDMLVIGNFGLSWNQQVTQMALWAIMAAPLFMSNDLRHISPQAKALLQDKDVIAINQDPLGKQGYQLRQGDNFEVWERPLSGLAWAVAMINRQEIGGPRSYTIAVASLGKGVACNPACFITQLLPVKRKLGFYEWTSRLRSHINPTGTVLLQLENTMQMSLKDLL
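qHTS titration in buffer at pH 5.0. Alpha-galactosidase activity in spleen homogenate was measured via 4-methylumbelliferone release from 1 mM fluorogenic substrate after 40 min at 37C and a pH 10 stop. AC50 came from Hill fits of control-normalized data.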
A number is an active result; . = inactive; ? = inconclusive; / = not tested or not shown; [ ] = another dose, or the depositor's remark. Shown are actives, neighbours in structure and some others; about 0.43% of the full set was active somewhere. Calls follow the shape of the dose curve; as a rule, active = well fitted curve in the direction sought with a large enough effect; inconclusive = small, poorly fitted or top-dose-only effect, or another doubt; inactive = no such curve, though single readings can be large; an effect the other way counts as inactive or inconclusive.

SMILES	GAA spleen mod	GAA glycogen mod	GLA inh pH 4.5	GAA inhib	N370S GC mod	GLA spleen mod
COC(=O)N[C@@H](CCc1ccccc1)/C(C(=O)OC)=C(\C)NCc1ccccc1	.	/	.	/	.	.
COc1cc(/C=N\NC(=O)c2c(C)nc3cc(C)ccn23)ccc1O	?	11µM	.	.	?	.
CNC(=S)Nc1ccc(Br)cc1	.	.	.	.	.	.
CNc1nc2c3ccccc3n(C(C)=O)c2s1	.	25µM	.	.	.	.
COC(=O)c1c(C)sc(-c2c(-c3ccc4c(c3)OCCO4)[nH]c3[nH]c(=O)[nH]c(=O)c23)c1O	/	25µM	/	/	/	/
CC(=O)c1cccc(NC(=O)c2ccc3c(c2)CCN3S(=O)(=O)c2ccccc2)c1	/	.	/	/	.	/
CNc1c(N)c(=O)oc2ccccc12	.	.	.	.	.	.
CCn1c(SCC(=O)c2ccc(O)c(O)c2)nnc1-c1ccccc1	.	7.9µM	.	?	.	.
COc1ccc(C(CNC(=O)c2ccc(NS(=O)(=O)c3ccc(F)c(C)c3)cc2)N2CCOCC2)cc1 (configuration not stated)	/	/	/	/	14µM	/
Nc1cc(C(=O)O)ccc1Nc1ccccc1	.	12.5µM	.	?	.	.
N=c1c2c(-c3ccccc3)c(-c3ccccc3)n(Cc3ccco3)c2ncn1CCCn1ccnc1	.	.	?	.	3.2µM	.
CC(C)C=O	.	/	/	/	.	.
CC12C=C(/C=C/c3ccc(Br)cc3)C(C)(C1)[C@H](c1ccc(Br)cc1)CC2=O (some centres not stated)	.	/	.	/	.	.
CN(C)c1ccc(NC(=O)N2CCOCC2)cc1	.	12.6µM	.	.	.	.
CCc1ccc(NC(=O)c2cc3c([nH]c2=O)CC(C)(C)CC3=O)cc1	/	.	/	/	/	/
COc1cc(OC)c(C2C=C(c3ccc(C)cc3)Nc3c(C(=O)Nc4ccccc4)cnn32)cc1OC (configuration not stated)	/	.	/	/	/	/
O=C(O)c1ccccc1C(=O)NNc1ccc(Cl)cc1Cl	.	16µM	.	.	.	.
C=CCOC(=O)C1(C(NC(=O)OC)c2ccccc2)C(=O)Cc2ccccc21 (configuration not stated)	.	/	.	/	.	.
Cc1ccc(S(=O)(=O)c2cnc(SCC(=O)Nc3cc(C)cc(C)c3)nc2N)cc1	/	.	/	/	/	/
CCNc1ncc2nc(-c3cc(F)cc(F)c3)c(=O)n(Cc3ccc(F)cc3)c2n1	.	/	/	/	.	.
Cc1ccc2[nH]c(=O)c(-c3nc4ccccn4c3NCc3ccco3)cc2c1	.	32µM	.	.	.	.
CCCc1cc(=O)[nH]c(Nc2ccc(O)cc2)n1	.	28µM	.	.	.	.
Oc1ccc(-c2csc(-c3cccnc3)n2)cc1O	.	7.1µM	.	/	.	.
Cc1ccc2[nH]c(=O)c(-c3nc4cc(C)ccn4c3NCc3ccco3)cc2c1	.	9.9µM	.	?	.	.
CCNC(=S)Nc1ccc(N2CCCCC2)cc1	.	?	.	.	.	.
Cc1c(N=Cc2c(O)n(C)c(=O)c3ccccc23)c(=O)n(-c2ccccc2)n1C	.	.	.	?	.	.
